# Molecular target: 6-IATR-E. coli SSB (G26C) (Escherichia coli, UniProt P0AGE0 SEQ:1-177, G26C)
# Assay: competition; stated only as similar result to IDCC-G26C
# Settings: tags: 6-IATR label on Cys26; chain copies: 4 (stated, tetramer); ssDNA
sequence,measurement,value
TTTTTTTTTTTTTTTTTTTTTTTTTTTTTTTTTTTTTTTTTTTTTTTTTTTTTTTTTTTTTTTTTTTTTT,binding signal,~28 fold Kd vs unlabeled SSB

# Source: patent publication US20110177501, “BIOSENSOR FOR DETECTION AND VISUALISATION OF SINGLE-STRANDED DNA” (MEDICAL RESEARCH COUNCIL, published 2011)
